Measurements: PubChem BioAssay (EPA / NIEHS)
Records with an inconclusive call do not appear. Calls of active or inactive are those of the source. How the source made its calls: active means hit-call score of the fitted dose curve at least 0.9, where 1 is the maximum; inconclusive means response in the unintended direction; inactive means score below 0.9.

How the values were obtained:
[1] = target: human Protein Tyrosine Phosphatase Receptor Type F (PTPRF), PTPRF (gene 5792) (UniProt P10586); assay: NVS_ENZ_hPTPRF: NovaScreen (NVS) Enzymatic Assay for human Protein Tyrosine Phosphatase Receptor Type F (PTPRF) (AID 2283213)
Procedure, shortened: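 Cell-free fluorescence enzyme assay with recombinant protein and substrate; product separated by electrophoretic mobility shift. Read 1 h after dosing, single 25 uM duplicate screen, then concentration-response up to 50 uM; loss of signal vs DMSO.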

[2] = target: human Protein Tyrosine Phosphatase Receptor Type M (PTPRM), PTPRM (gene 5797) (UniProt P28827); assay: NVS_ENZ_hPTPRM: NovaScreen (NVS) Enzymatic Assay for human Protein Tyrosine Phosphatase Receptor Type M (PTPRM) (AID 2283215)
Chain of human Protein Tyrosine Phosphatase Receptor Type M (PTPRM), PTPRM (gene 5797) (P28827 whole entry, looked up): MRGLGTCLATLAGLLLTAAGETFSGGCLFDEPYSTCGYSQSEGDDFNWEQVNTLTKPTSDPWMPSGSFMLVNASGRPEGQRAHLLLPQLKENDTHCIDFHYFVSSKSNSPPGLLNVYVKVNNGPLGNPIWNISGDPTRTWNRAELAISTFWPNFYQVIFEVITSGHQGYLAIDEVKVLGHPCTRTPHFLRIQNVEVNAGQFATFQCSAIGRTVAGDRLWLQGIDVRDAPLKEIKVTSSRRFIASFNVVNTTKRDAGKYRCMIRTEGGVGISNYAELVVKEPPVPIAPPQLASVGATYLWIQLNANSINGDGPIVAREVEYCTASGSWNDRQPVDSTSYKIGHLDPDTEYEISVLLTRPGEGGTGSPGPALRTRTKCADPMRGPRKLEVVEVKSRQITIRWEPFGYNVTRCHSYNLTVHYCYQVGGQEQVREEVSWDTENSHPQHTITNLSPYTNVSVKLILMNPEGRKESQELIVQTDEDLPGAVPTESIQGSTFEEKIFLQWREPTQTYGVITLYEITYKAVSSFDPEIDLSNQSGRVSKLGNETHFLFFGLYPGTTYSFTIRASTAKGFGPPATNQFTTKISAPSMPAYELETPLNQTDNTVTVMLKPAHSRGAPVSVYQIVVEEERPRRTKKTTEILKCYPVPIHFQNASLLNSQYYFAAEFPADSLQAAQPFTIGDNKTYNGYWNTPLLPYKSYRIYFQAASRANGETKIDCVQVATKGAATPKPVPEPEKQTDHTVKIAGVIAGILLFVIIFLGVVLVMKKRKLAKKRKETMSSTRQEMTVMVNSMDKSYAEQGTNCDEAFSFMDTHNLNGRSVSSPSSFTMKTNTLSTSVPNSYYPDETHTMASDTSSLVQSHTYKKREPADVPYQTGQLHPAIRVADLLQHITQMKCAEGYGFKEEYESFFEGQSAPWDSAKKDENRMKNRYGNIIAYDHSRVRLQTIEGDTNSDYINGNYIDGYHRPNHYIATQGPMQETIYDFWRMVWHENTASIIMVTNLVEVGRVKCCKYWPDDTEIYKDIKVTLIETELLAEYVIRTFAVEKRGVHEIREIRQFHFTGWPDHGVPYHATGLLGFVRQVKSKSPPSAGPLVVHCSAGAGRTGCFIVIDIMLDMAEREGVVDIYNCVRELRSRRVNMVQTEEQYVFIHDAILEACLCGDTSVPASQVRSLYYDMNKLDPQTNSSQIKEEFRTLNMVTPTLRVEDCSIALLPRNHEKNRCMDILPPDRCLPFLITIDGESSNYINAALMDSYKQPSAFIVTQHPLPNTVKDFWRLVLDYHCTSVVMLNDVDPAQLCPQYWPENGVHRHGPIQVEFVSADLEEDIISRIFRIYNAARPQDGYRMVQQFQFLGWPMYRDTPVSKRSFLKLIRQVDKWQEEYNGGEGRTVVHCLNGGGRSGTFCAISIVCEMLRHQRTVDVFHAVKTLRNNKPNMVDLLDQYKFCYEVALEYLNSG
Procedure, shortened: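 Read-out is fluorescence after electrophoretic separation of substrate and product, taken 1.33 h post-dosing with recombinant enzyme. Compounds screened at 25 uM in duplicate, then concentration series for actives; activity as signal loss relative to DMSO.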

[3] = target: human Sirtuin 2 (SIRT2), SIRT2 (gene 22933) (UniProt Q8IXJ6); assay: NVS_ENZ_hSIRT2: NovaScreen (NVS) Enzymatic Assay for human Sirtuin 2 (SIRT2) (AID 2283217)
Chain of human Sirtuin 2 (SIRT2), SIRT2 (gene 22933) (Q8IXJ6 whole entry, looked up): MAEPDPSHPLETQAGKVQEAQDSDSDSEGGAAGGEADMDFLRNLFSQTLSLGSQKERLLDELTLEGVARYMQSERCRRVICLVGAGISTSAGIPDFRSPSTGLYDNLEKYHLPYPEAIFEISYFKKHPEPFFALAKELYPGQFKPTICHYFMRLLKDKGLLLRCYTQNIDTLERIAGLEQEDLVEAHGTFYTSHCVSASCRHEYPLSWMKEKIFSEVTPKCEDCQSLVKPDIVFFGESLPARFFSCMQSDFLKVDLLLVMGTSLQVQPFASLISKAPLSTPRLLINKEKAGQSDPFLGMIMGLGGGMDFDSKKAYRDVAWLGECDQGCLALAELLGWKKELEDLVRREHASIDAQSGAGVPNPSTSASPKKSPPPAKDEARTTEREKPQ
Procedure, shortened: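 Single-point duplicate screen at 25 uM, then concentration-response (max 50 uM) for chemicals passing threshold. Enzyme activity of recombinant human SIRT2 measured after 1 hr by fluorescence with mobility-shift separation of product; DMSO baseline.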

[4] = target: human Sirtuin 1 (SIRT1), SIRT1 (gene 23411) (UniProt Q96EB6); assay: NVS_ENZ_hSIRT1: NovaScreen (NVS) Enzymatic Assay for human Sirtuin 1 (SIRT1) (AID 2283219)
Procedure, shortened: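 Cell-free recombinant SIRT1 with a fluorescent substrate; substrate and product separated by electrophoretic mobility shift and read by fluorescence intensity, 1 h after dosing. Primary screen at 25 uM in duplicate; hits re-run in concentration-response up to 50 uM, relative to DMSO.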

[5] = target: human Sirtuin 3 (SIRT3), SIRT3 (gene 23410) (UniProt Q9NTG7); assay: NVS_ENZ_hSIRT3: NovaScreen (NVS) Enzymatic Assay for human Sirtuin 3 (SIRT3) (AID 2283222)
Chain of human Sirtuin 3 (SIRT3), SIRT3 (gene 23410) (Q9NTG7 whole entry, looked up): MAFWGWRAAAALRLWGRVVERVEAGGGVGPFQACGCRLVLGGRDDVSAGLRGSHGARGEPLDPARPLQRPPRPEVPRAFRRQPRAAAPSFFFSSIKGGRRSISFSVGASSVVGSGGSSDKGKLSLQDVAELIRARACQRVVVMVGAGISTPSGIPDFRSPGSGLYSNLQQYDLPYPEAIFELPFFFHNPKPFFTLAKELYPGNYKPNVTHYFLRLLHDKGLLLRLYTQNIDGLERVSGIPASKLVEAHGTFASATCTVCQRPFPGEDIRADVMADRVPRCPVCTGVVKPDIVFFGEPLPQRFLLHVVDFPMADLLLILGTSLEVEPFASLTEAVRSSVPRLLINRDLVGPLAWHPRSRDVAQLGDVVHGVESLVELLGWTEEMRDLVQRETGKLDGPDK
Procedure, shortened: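 Cell-free enzyme assay with recombinant protein and fluorescent substrate, product separated by electrophoretic mobility shift; read 1 hour after dosing. Screened in duplicate at 25 uM, then singleton concentration-response up to 50 uM; loss of signal versus DMSO.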

[6] = target: human Vascular Endothelial Growth Factor Receptor 3 (VEGFR3), FLT4 (gene 2324) (UniProt P35916); assay: NVS_ENZ_hVEGFR3: NovaScreen (NVS) Enzymatic Assay for human Vascular Endothelial Growth Factor Receptor 3 (VEGFR3) (AID 2283229)
Procedure, shortened: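 Chemicals first run in duplicate at 25 uM, with actives re-tested in concentration series to a top of 50 uM. Recombinant VEGFR3 activity measured after 1 h via fluorescence with mobility-shift product separation; inhibition fitted relative to DMSO.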

[7] = target: human Vascular Endothelial Growth Factor Receptor 2 (VEGFR2), KDR (gene 3791) (UniProt P35968); assay: NVS_ENZ_hVEGFR2: NovaScreen (NVS) Enzymatic Assay for human Vascular Endothelial Growth Factor Receptor 2 (VEGFR2) (AID 2283230)
Procedure, shortened: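 Cell-free recombinant VEGFR2 kinase, fluorescent substrate with electrophoretic mobility-shift separation; read 1 h after dosing. Screened at 25 uM in duplicate, hits to concentration-response up to 50 uM; loss-of-signal versus DMSO.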

[8] = target: sheep Cyclooxygenase-2 (Cox2), PTGS2 (gene 443460) (UniProt P79208); assay: NVS_ENZ_oCOX2: NovaScreen (NVS) Enzymatic Assay for sheep Cyclooxygenase-2 (Cox2) (AID 2283231)
Procedure, shortened: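 Enzyme from ovine placenta, cell-free; colorimetric absorbance read 0.66 hour after dosing, loss of signal vs DMSO. Screened in duplicate at 25 uM, then concentration-response up to 50 uM.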

[9] = target: human Tropomyosin Receptor Kinase A (TRKA), NTRK1 (gene 4914) (UniProt P04629); assay: NVS_ENZ_hTrkA: NovaScreen (NVS) Enzymatic Assay for human Tropomyosin Receptor Kinase A (TRKA) (AID 2283224)
Chain of human Tropomyosin Receptor Kinase A (TRKA), NTRK1 (gene 4914) (P04629 whole entry, looked up): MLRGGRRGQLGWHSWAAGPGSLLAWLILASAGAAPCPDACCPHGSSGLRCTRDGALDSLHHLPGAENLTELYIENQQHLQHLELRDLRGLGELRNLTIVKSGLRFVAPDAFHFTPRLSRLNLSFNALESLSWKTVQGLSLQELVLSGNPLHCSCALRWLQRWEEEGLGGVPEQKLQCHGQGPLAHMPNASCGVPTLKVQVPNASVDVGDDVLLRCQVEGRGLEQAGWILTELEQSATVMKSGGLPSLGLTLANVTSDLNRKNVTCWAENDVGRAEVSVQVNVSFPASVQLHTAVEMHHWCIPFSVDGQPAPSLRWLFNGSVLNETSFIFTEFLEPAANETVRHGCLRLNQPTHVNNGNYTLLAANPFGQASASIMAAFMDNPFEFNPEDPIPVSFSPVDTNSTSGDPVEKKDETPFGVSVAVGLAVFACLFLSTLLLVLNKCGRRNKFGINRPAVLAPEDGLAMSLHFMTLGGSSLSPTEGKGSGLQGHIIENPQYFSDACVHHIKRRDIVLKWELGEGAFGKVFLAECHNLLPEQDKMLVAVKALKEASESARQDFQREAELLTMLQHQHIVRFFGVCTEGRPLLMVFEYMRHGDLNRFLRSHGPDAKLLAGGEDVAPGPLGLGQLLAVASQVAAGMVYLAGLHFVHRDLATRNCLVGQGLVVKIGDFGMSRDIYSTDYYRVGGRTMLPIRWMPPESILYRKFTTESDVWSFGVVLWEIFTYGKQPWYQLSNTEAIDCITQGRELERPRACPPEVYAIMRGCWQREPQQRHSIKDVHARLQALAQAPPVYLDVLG
Procedure, shortened: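 Compounds were screened at 25 uM in duplicate, then concentration series to a 50 uM top for those meeting threshold (e.g. 30% inhibition). Enzyme was recombinant human TrkA, incubated 1 h. Product formation was quantified by fluorescence after mobility-shift separation.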

[10] = target: human Vascular Endothelial Growth Factor Receptor 1 (VEGFR1), FLT1 (gene 2321) (UniProt P17948); assay: NVS_ENZ_hVEGFR1: NovaScreen (NVS) Enzymatic Assay for human Vascular Endothelial Growth Factor Receptor 1 (VEGFR1) (AID 2283226)
Procedure, shortened: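 Kinase activity of recombinant human VEGFR1 was read by fluorescence after electrophoretic separation of product from substrate, 1 h post-dosing; initial duplicate single-point testing at 25 uM, followed by concentration-series follow-up, with DMSO as baseline.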

[11] = target: sheep Cyclooxygenase-1 (Cox1), PTGS1 (gene 443551) (UniProt P05979); assay: NVS_ENZ_oCOX1: NovaScreen (NVS) Enzymatic Assay for sheep Cyclooxygenase-1 (Cox1) (AID 2283239);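 further: actives reduce cyclooxygenase activity so potencies are for inhibitors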
Procedure, shortened: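 Ovine seminal vesicle extract; absorbance (colorimetric) enzyme read-out at 0.66 h post-dose. Primary: single conc 25 uM, duplicate. Follow-up: concentration series on actives. Activity = signal loss vs DMSO baseline.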

[12] = target: human Rho Associated Coiled-coil Containing Protein Kinase 1 (ROCK1), ROCK1 (gene 6093) (UniProt Q13464); assay: NVS_ENZ_hROCK1: NovaScreen (NVS) Enzymatic Assay for human Rho Associated Coiled-coil Containing Protein Kinase 1 (ROCK1) (AID 2283214)
Chain of human Rho Associated Coiled-coil Containing Protein Kinase 1 (ROCK1), ROCK1 (gene 6093) (Q13464 whole entry, looked up): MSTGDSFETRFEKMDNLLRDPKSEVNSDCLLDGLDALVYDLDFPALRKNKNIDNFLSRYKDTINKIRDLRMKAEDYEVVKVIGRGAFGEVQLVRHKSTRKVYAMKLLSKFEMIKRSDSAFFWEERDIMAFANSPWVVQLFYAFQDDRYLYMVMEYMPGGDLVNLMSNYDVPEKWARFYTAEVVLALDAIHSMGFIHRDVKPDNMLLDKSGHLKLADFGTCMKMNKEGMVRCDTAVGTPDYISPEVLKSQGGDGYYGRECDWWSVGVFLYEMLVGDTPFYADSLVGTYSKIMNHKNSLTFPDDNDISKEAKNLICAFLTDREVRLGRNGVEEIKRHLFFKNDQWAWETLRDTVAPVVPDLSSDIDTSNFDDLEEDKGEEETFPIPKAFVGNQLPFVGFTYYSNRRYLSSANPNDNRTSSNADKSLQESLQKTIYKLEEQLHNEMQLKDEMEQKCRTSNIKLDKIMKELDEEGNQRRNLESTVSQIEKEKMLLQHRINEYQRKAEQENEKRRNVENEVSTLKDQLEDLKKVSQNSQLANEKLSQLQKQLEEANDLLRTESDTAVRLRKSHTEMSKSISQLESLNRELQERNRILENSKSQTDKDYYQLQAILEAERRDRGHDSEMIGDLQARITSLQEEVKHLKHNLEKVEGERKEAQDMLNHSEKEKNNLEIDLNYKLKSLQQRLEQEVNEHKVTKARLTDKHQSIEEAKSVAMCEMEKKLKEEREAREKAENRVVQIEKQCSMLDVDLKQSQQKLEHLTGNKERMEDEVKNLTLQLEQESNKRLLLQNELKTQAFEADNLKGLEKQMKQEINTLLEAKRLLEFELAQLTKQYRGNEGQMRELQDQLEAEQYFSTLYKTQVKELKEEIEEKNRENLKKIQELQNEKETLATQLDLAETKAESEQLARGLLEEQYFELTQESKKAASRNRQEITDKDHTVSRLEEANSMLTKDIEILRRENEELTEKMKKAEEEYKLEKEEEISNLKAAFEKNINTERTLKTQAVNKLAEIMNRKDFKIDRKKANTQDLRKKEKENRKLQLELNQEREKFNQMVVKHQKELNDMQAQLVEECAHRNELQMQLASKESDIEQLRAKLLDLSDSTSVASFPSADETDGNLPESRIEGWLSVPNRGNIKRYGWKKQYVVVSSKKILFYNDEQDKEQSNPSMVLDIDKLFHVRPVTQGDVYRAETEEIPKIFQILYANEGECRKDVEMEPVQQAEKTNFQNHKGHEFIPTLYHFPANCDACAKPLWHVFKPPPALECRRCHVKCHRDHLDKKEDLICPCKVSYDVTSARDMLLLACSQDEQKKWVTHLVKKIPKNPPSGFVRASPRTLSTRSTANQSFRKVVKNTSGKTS
Procedure, shortened: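 Compounds first run in duplicate at 25 uM against recombinant human ROCK1, then followed in concentration series. Kinase activity was read 1 h post-dosing by fluorescence with mobility-shift separation, as signal loss relative to DMSO.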

[13] = target: human SRC Proto-Oncogene, Non-receptor Tyrosine Kinase (SRC), SRC (gene 6714) (UniProt P12931); assay: NVS_ENZ_hSRC: NovaScreen (NVS) Enzymatic Assay for human SRC Proto-Oncogene, Non-receptor Tyrosine Kinase (SRC) (AID 2283223)
Chain of human SRC Proto-Oncogene, Non-receptor Tyrosine Kinase (SRC), SRC (gene 6714) (P12931 whole entry, looked up): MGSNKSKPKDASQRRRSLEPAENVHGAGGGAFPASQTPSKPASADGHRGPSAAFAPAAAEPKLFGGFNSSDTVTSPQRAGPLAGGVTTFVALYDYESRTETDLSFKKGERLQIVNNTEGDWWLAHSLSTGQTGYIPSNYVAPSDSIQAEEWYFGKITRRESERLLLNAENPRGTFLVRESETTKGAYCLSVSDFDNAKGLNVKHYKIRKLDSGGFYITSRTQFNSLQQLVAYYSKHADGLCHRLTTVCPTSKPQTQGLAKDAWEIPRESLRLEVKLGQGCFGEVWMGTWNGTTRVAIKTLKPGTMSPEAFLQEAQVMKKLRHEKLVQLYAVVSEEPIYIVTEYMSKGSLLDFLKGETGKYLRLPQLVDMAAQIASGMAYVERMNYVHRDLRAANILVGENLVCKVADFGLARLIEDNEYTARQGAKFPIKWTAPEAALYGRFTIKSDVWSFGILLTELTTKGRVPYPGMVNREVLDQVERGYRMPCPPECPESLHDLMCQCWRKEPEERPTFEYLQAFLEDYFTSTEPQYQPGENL
Procedure, shortened: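 Compounds passing 30% inhibition at 25 uM (duplicate) were titrated to a top concentration of 50 uM. Enzyme activity read by fluorescence with mobility-shift substrate/product separation after 1 h; DMSO baseline.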

[14] = target: Adenosine receptor A1 (Bos taurus) (UniProt P28190); assay: NVS_GPCR_bAdoR_NonSelective: NovaScreen (NVS) G Protein-Coupled Receptor Assay for bovine Adenosine Receptor (AdoR), Non-selective Binding (AID 2283244)
Procedure, shortened: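 Cell-free binding with membranes from bovine striatum: radioligand displaced by test chemical, read after 1 h by filtration and scintillation. Single-point 25 uM duplicate primary, 50 uM top concentration in follow-up curves, DMSO baseline.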

[15] = NVS_GPCR_bNPY_NonSelective: NovaScreen (NVS) G Protein-Coupled Receptor Assay for bovine Neuropeptide Y (NPY) Receptor, Non-selective Binding (AID 2283245)
Procedure, shortened: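 Displacement of radioligand from bovine hippocampal membrane receptors, read by filtration and scintillation counting after 1 hour. Concentration-response to a top of 50 uM followed a 25 uM duplicate primary screen. Loss of signal versus DMSO.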

Measured: AC50

Cc1ncc([C@@H](CCCCCCc2ccc3c(n2)NCCC3)CC(=O)O)cn1
inactive: [1] | [2] | [3] | [4] | [5] | [6] | [7]
active: [8] 29 µM

Cc1nc(-c2ccccn2)ncc1C(=O)Nn1cc(C)c2cc(F)ccc21
inactive: [2] | [3] | [9] | [10] | [7] | [11]

CCCCCCOC(=O)CC(CC(=O)OCCCCCC)(OC(=O)CCC)C(=O)OCCCCCC
inactive: [4]

O=C(NO)C1(NS(=O)(=O)c2ccc(Oc3ccc(F)cc3)cc2)CCOCC1
inactive: [10] | [6]

O=c1[nH]cnc2c1ncn2[C@H]1CC[C@@H](CO)O1
inactive: [12] | [2] | [4] | [13] | [9] | [6]

CCOc1ccc2[nH]cc(C(=O)NCc3ccccc3)c(=O)c2n1
inactive: [2]

CCN(CC)C(=S)SSC(=S)N(CC)CC
inactive: [12] | [4] | [9] | [6] | [7] | [14]

CCCC(CCC)C(=O)O
inactive: [12] | [3] | [4] | [5] | [13] | [9] | [6] | [15]

CCCc1ccccc1
inactive: [12]

CC(=O)c1ccccc1
inactive: [12] | [4]

Cn1cc[nH]c1=S
inactive: [4] | [5]

NC(N)=O
inactive: [4]

NNC(=O)c1ccncc1
inactive: [4]

O=C(O)c1ccc2c(c1)nc(C(=O)NC1CCN(C3CC3)CC1)n2Cc1cc(-c2ccc(Cl)s2)on1
inactive: [1] | [2] | [3] | [13]

NC(=O)N1c2ccccc2C=Cc2ccccc21
inactive: [2]
